Rows were chosen to be rich in hits. Some 19% of all compounds tested hit in one or more screens of this group.
Pf growth 96h: inhibits malaria parasite growth, 96 h; 320,000 compounds, 6.9% hits; AID 504834; Potency, µM (top dose mostly 28.7 µM), for inactives: top-dose activity change, negative = inhibition, most hits filed as inhibitors; P. falciparum luciferase reporter growth, 96 h; also: potency is read from the fitted curve at half-maximal effect; % is scaled to controls: 0 for no effect and ±100 for the full control effect
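Compounds incubated with erythrocytes infected by luciferase-expressing P. falciparum (2% hematocrit, 0.05% parasitemia final) for 96 hours, 37 C in 5% CO2. Growth inhibition scored as decreased luciferase luminescence.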
Cycloheximide cs: affects cycloheximide protein synthesis inhibition readout, counter-screen; cell reporter, cycloheximide protein synthesis inhibition counterscreen; max response, %; 300,000 compounds, 12% hits; AID 2314; in the data active = max response mostly above about 13%, no sharp cut-off; inactive = mostly below about 14%; also: read at 38.3 µM for the half of the compounds with a filed dose; 0% is about no effect
Lassa entry inh: blocks Lassa virus binding to or entry into cells; Lassa virus pseudotype entry inhibition, cell reporter; Potency, µM (top dose mostly 37.9 µM), for the others: top-dose activity change, negative = inhibition, usual class: inhibitors; AID 540256; 300,000 compounds, 1.2% hits; calls by dose curve; tested in HEK293 cells; also: potency is read from the fitted curve at half-maximal effect; % is scaled to controls: 0 for no effect and ±100 for the full control effect; nearly all actives have a fitted effect of over 50% in size
Shiga toxin inh: Shiga toxin inhibition. inhibition, % at 38.7 µM. 290,000 compounds, 9.2% hits. AID 2315. Vero cells, Shiga toxin protein synthesis inhibition reporter; in the data active = inhibition mostly above about 28%, no sharp cut-off; inactive = mostly below about 43%; also: 0% is about no effect
Pf growth 48h: inhibits P. falciparum growth in the first generation, 48 h; P. falciparum luciferase growth in erythrocytes, 48 h; Potency, µM (titrated, usually from 28.7 µM), for the others: at the top dose activity change, negative = inhibition, usual class: inhibitors; 310,000 compounds, 5.9% hits; also: potency is read from the fitted curve at half-maximal effect; % is scaled to controls: 0 for no effect and ±100 for the full control effect
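Compounds are pin-transferred into medium, infected erythrocytes (2% hematocrit, 0.1% parasitemia final) are added, and plates sit one parasite generation at 37 C in 5% CO2. Detection reagent is then added and luminescence measured.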
Marburg entry inh: blocks Marburg virus binding to or entry into cells; Marburg virus pseudotyped entry inhibition, cell reporter; Potency, µM (doses to about 37.8 µM), for inactives: top-dose activity change, negative = inhibition, actives largely listed as inhibitors; 300,000 compounds, 1.8% hits; AID 540276; calls by dose curve; tested in HEK293 cells; also: potency is read from the fitted curve at half-maximal effect; % is scaled to controls: 0 for no effect and ±100 for the full control effect
Active calls of the source: *; ? = inconclusive; nt = no result shown; ! = not active in a repeat; [ ] = remark or other dose. Unless noted, calls follow the shape of the dose curve; as a rule, active = well fitted inhibition curve with a large enough effect; inconclusive = small, poorly fitted or top-dose-only effect, or another doubt; inactive = no such curve, though single readings can be large or run the other way.

SMILES	Pf growth 96h	Cycloheximide cs	Lassa entry inh	Shiga toxin inh	Pf growth 48h	Marburg entry inh
CC(C)(C)n1nnnc1C(c1cccs1)N(Cc1ccccc1)Cc1ccco1 (centres undefined)	21.2%	11.1	?	32.7	13.1µM*	?
O=C1CC(N2CCN(c3ccccc3Cl)CC2)C(=O)N1c1cccc(F)c1 (centres undefined)	?	-3.3	-13.0%	-2.9	12.6%	-14.0%
Cc1ccc(C(=O)O/N=C(\N)Cc2cccs2)cc1[N+](=O)[O-]	10.4µM*	13.2	nt	11.3	68.7%	nt
CN(C(=O)c1ccc(COc2ccccc2Cl)o1)c1ccccc1	?	14.7	nt	16.9	?	nt
CN(C)CCCN(Cc1ccccc1)C(=S)Nc1ccc(SC(F)F)cc1	?	0.9	nt	19.7	?	nt
COc1ccc(CCCNC(=O)C2CCC(=O)N(Cc3ccccc3F)C2)cc1 (centres undefined)	-22.3%	30.6*	nt	27.2	-19.8%	nt
CN(CC(=O)N1CCN(c2ccccn2)CC1)S(=O)(=O)c1ccccc1	1.4%	43.1*	?	49.9*	35.6%	-7.9%
c1ccc2c(c1)OCC(CN1CCCCC1)O2 (centres undefined)	?	nt	nt	nt	-2.6%	nt
CCn1c(O)c(/C=N/N=C/c2ccc(OC)cc2)c2cc(C3=NNC(=O)CC3)ccc21	5.1%	-1.8	?	3.9	-0.2%	2.9%[46.1 µM]
Cc1cc(NC(=O)CCC(=O)N(Cc2ccco2)C(C(=O)NC2CCCC2)c2ccc(F)cc2)no1 (centres undefined)	28.2%	-2.5	3.0%	-11.1	?	?
COc1ccc(C(=O)c2c(N)c(-c3nc(-c4ccc(OC)cc4)cs3)c3ccccn23)cc1	nt	nt	3.2%[46.1 µM]	nt	nt	-10.2%[46.1 µM]
CN(C)S(=O)(=O)c1cccc(NC(=O)c2ccc(Sc3nncn3C)c([N+](=O)[O-])c2)c1	?	0.9	nt	-4.0	?	nt
NC(=O)c1ccsc1NC(=O)c1ccc2c(c1)CCCC2	104.9%	51.3*	?	59.2*	146.1%	?
COCCN=C1Sc2nc3c(C)cccc3cc2CN1Cc1ccco1	-4.7%	11.1	6.2%	29.7	8.28µM*	-7.5%[46.1 µM]
CCOC(=O)C1CCN(C(=O)Cc2c(F)cccc2Cl)CC1	-0.1%	-5.7	1.5%	-1.2	21.2%	2.0%
COc1cccc(C(=O)OCn2nnc3ccccc3c2=O)c1OC	3.0%	-3.0	nt	-3.5	5.9%	nt
COC(=O)N(C)c1nc2ccccc2s1	-9.2%	35.7*	28.2%	64.5	91.6%	9.3%
O=C(Nc1ccccc1)Oc1cccc(Br)c1	22.3%	13.5*	nt	28.4	31.2%	nt
CCOC(=O)N=S(N)(=O)c1ccc(Cl)cc1 (centres undefined)	?	9.8	10.7%	-6.0	1.2%	14.0%
CCOCCCn1c(SCC(=O)Nc2cccc(S(=O)(=O)NC3=NCCCCC3)c2)nc2ccccc2c1=O	-9.6%	4.9	nt	4.3	6.57µM*	nt
COc1ccc(-c2nc(Cc3ccc(Cl)cc3)no2)cc1OC	nt	-1.9	3.98µM*	-5.5	6.5%	-22.0%
O=C(NCc1ccccn1)Nc1ccc(Cl)c(Cl)c1	37.9%	25.8*	14.7%	54.6*	20.3%	6.1%[46.1 µM]
COc1ccc(N/C(C)=C/C(=O)c2ccccc2)cc1	11.7µM*	64.1*	18.1%	163.6*	190.7%	2.7%
CNc1nc(-c2c[nH]c3ccccc23)cs1	?	6.1	-0.4%	-1.6	nt	6.0%
CCn1c(SC(C)C(=O)NC2CCCc3ccccc32)nnc1-c1cccs1 (centres undefined)	16.5µM*	-5.6	?	-9.7	nt	-7.0%
SMILES	Pf growth 96h	Cycloheximide cs	Lassa entry inh	Shiga toxin inh	Pf growth 48h	Marburg entry inh
CC(=O)c1c(C)n(CCc2ccc(Cl)cc2)c2ccc(O)cc12	5.86µM*	0.2	-4.8%	nt	10.9%	-8.3%
Cc1cc(CN(C)C(=O)CC2C(=O)NCCN2CC(c2ccccc2)c2ccccc2)on1 (centres undefined)	22.0%	-1.0	-3.2%	6.6	-10.1%	2.1%[46.1 µM]
COc1ccc(NCC(=O)Nc2cc(S(=O)(=O)N3CCOCC3)ccc2N2CCOCC2)c(OC)c1	?	-2.5	nt	-6.1	?	nt
COc1ccccc1NC(=O)c1sc2nc(C)cc(C)c2c1N	nt	nt	2.2%	nt	nt	1.7%
O=C(Cc1cccs1)Nc1ccccc1-c1nc2ccccc2[nH]1	7.9%	-3.6	-1.2%	-2.3	?	?
CCN(CC)c1ccc(-c2nn3c(-c4n[nH]c5c4CCC5)nnc3s2)cc1	51.6%	-1.0	?	-2.4	?	?
Cc1c(N/C=C(\Cl)C(=O)C(F)(F)F)c(=O)n(-c2ccccc2)n1C	18.1%	-4.4	7.7%	-1.6	?	-10.5%[46.1 µM]
CCn1c(NC(=O)c2cccs2)nc2ccccc21	nt	46.6*	?	65.1	?	16.2%
CC(C)Oc1cccc(C(=O)Nc2ccc(Br)cc2F)c1	1.5%	65.2*	2µM*	106.6*	343.0%	?
O=C(NCCCC1CCCC1)C1CCC(=O)N(Cc2cccc(F)c2)C1 (centres undefined)	20.6%	4.2	?	-10.7	?	-29.0%[46.1 µM]
CCOC(=O)[C@@H]1[C@H]2COc3ccc(Br)cc3[C@H]2N2C(=O)N(c3ccc(F)cc3)C(=O)[C@]12C	?	-2.2	nt	1.0	?	nt
CC(=O)NC(c1ccc(Cl)cc1Cl)c1ccc2cccnc2c1O (centres undefined)	30.8%	-1.3	nt	-2.3	4.15µM*	nt
CN(C)C(=O)CSc1ccc(S(=O)(=O)N2CCCC2)cn1	-0.7%	nt	15.1%[46.1 µM]	nt	?	?
COc1cccc(C(=O)C2CCCN(C(=O)CCc3scnc3C)C2)c1 (centres undefined)	?	21.8*	?	9.1	-15.8%	-25.4%[46.1 µM]
COc1ccc(NC(=O)CNC(=O)c2nn(-c3ccc(OC)c(OC)c3)c(=O)c3ccccc23)c(OC)c1	-5.1%	-3.9	-14.6%[46.1 µM]	-5.8	?	-18.1%[46.1 µM]
O=C(O)c1ccccc1SCc1cn2cc(Br)ccc2n1	0.1%	1.2	2.0%[46.1 µM]	11.7	41.6%	-24.0%[46.1 µM]
Cc1nc(N2CCC(C)CC2)c2c(C)c(C(=O)Nc3ccc(C(F)(F)F)cc3)sc2n1	?	11.7	?	2.3	0.208µM*	?
Oc1ccc(Cl)cc1C(C#Cc1ccccc1)N1CCOCC1 (centres undefined)	10.4µM*	10.0	-29.7%	-2.4	?	?
C(=N\Nc1nc2ccccc2[nH]1)/c1cccs1	2.62µM*	69.1*	18.1%	123.6*	2.94µM*	?
Cc1cc(C)cc(N(CC(=O)NCc2ccco2)S(=O)(=O)c2ccccc2)c1	35.4%	9.4	nt	47.9*	?	?
CCOC(=O)c1cccc(Nc2ncnc3ccccc23)c1	-42.2%	25.4*	-22.1%	32.2*	?	?
COc1cc2c(cc1NC(=O)Nc1ccc(C)cc1)oc1ccccc12	-4.2%	19.1*	1.5%	27.6	nt	1.9%
COc1ccc(NC(=O)CSc2nccn2Cc2ccco2)cc1	-7.4%	56.2*	?	123.8*	104.6%	-26.4%
Cc1cccc(Nc2nc(OCC#N)nc(N(C)C)n2)c1	11.7µM*	-1.9	22.1%[46.1 µM]	-0.4	-179.3%	-14.4%[46.1 µM]
COc1ccc(NC(=O)C[C@H]2C(=O)N(CCc3ccccc3)C[C@@H]2Cc2ccccc2)cc1	nt	nt	15.8µM*	nt	nt	nt
CCOC(=O)c1cnc(Nc2nc3ccccc3o2)nc1C	157.1%	35.8*	1.3µM*	67.7*	nt	4.11µM*

Compound activity from PubChem.
